Source: PubChem BioAssay AID1159580 (chemical genetic matrix, 2015)
Hit rate of the full screen: of about 5,500 compounds, about 2,000 (36%) were called active. About 18% were inconclusive and are not listed. Cut-off read from the data, not from the text of the source: active = normalized growth mostly below about 0.91 (no sharp cut-off); inconclusive = no clear call, values can overlap the other calls; inactive = mostly above about 0.92. The list shows a part of the results.

Assay: chemical genetic growth profiling, strain panel (AID 1159580);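 note: tested at 20 µM; growth read once vehicle control cultures reached saturation at 30 °C; 1 = growth at the plate median or of vehicle wells; lower values mean less growth of the strain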
Conditions: growth OD

Measured: normalized growth

CN(N=O)C(=O)N[C@@H]1[C@@H](O)[C@H](O)[C@@H](CO)O[C@@H]1O
inactive: S. cerevisiae deletion strains, locus YJL187C, strain SWE1 (second series), active compounds read low 1.01 | S. cerevisiae deletion strains, locus YJR043C, strain POL32, active compounds read low 1.01 | S. cerevisiae deletion strains, locus YJR066W, strain TOR1, active compounds read low 0.99 | S. cerevisiae deletion strains, locus YKL009W, strain mrt4, active compounds read low 1.05 | S. cerevisiae deletion strains, locus YKL068W, active compounds read low 1 | S. cerevisiae deletion strains, locus YKL085W, strain MDH1 (second series), active compounds read low 1.01 | S. cerevisiae deletion strains, locus YKL085W, strain MDH1, active compounds read low 1.01 | S. cerevisiae deletion strains, locus YKL160W, strain elf1, active compounds read low 1.02 | S. cerevisiae deletion strains, locus YKR001C, strain vps1, active compounds read low 1 | S. cerevisiae deletion strains, locus YKR026C, strain gcn3, active compounds read low 0.973 | S. cerevisiae deletion strains, locus YKR091W, strain srl3, active compounds read low 0.988 | S. cerevisiae deletion strains, locus YLL001W, strain dnm1, active compounds read low 0.987 | S. cerevisiae deletion strains, locus YLL026W, active compounds read low 0.994 | S. cerevisiae deletion strains, locus YLL041C, strain sdh2, active compounds read low 0.971 | S. cerevisiae deletion strains, locus YLR027C, strain aat2, active compounds read low 1.01 | S. cerevisiae deletion strains, locus YLR039C, strain RIC1, active compounds read low 1.03 | S. cerevisiae deletion strains, locus YLR058C, strain SHM2, active compounds read low 1.01 | S. cerevisiae deletion strains, locus YLR102C, strain apc9, active compounds read low 0.999 | S. cerevisiae deletion strains, locus YLR113W, strain HOG1, active compounds read low 1.03 | S. cerevisiae deletion strains, locus YLR221C, strain rsa3, active compounds read low 0.99 | S. cerevisiae deletion strains, locus YLR258W, strain gsy2, active compounds read low 0.985 | S. cerevisiae deletion strains, locus YLR262C, strain YPT6 (second series), active compounds read low 0.978 | S. cerevisiae deletion strains, locus YLR262C, strain YPT6, active compounds read low 1.02 | S. cerevisiae deletion strains, locus YLR268W, strain sec22, active compounds read low 0.999 | S. cerevisiae deletion strains, locus YLR320W, strain mms22, active compounds read low 0.977 | S. cerevisiae deletion strains, locus YLR330W, strain CHS5, active compounds read low 1.01 | S. cerevisiae deletion strains, locus YLR342W, strain FKS1 (second series), active compounds read low 1.06 | S. cerevisiae deletion strains, locus YLR342W, strain FKS1, active compounds read low 1.01 | S. cerevisiae deletion strains, locus YLR357W, strain rsc2, active compounds read low 0.958 | S. cerevisiae deletion strains, locus YLR370C, strain arc18, active compounds read low 0.999 | S. cerevisiae deletion strains, locus YLR371W, strain rom2, active compounds read low 1.02 | S. cerevisiae deletion strains, locus YLR384C, strain iki3, active compounds read low 0.986 | S. cerevisiae deletion strains, locus YLR418C, strain cdc73, active compounds read low 0.994 | S. cerevisiae deletion strains, locus YML016C, strain PPZ1, active compounds read low 1 | S. cerevisiae deletion strains, locus YML032C, strain rad52, active compounds read low 1.02 | S. cerevisiae deletion strains, locus YML120C, strain ndi1, active compounds read low 0.986 | S. cerevisiae deletion strains, locus YML124C, strain tub3, active compounds read low 1 | S. cerevisiae deletion strains, locus YMR058W, strain fet3, active compounds read low 1 | S. cerevisiae deletion strains, locus YMR078C, strain ctf18, active compounds read low 1.01 | S. cerevisiae deletion strains, locus YMR125W, strain sto1, active compounds read low 0.954 | S. cerevisiae deletion strains, locus YMR129W, active compounds read low 1 | S. cerevisiae deletion strains, locus YMR205C, strain PFK2, active compounds read low 0.98 | S. cerevisiae deletion strains, locus YMR223W, strain ubp8, active compounds read low 1.04 | S. cerevisiae deletion strains, locus YMR231W, strain pep5, active compounds read low 0.994 | S. cerevisiae deletion strains, locus YMR307W, strain GAS1, active compounds read low 1.04 | S. cerevisiae deletion strains, locus YNL067W, strain RPL9B, active compounds read low 1.03 | S. cerevisiae deletion strains, locus YNL071W, strain lat1, active compounds read low 0.983 | S. cerevisiae deletion strains, locus YNL128W, strain TEP1, active compounds read low 1.03 | S. cerevisiae deletion strains, locus YNL153C, strain GIM3, active compounds read low 0.997 | S. cerevisiae deletion strains, locus YNL183C, strain NPR1, active compounds read low 0.983 | S. cerevisiae deletion strains, locus YNL209W, strain ssb2, active compounds read low 0.982 | S. cerevisiae deletion strains, locus YNL233W, strain BNI4, active compounds read low 1.01 | S. cerevisiae deletion strains, locus YNL248C, strain rpa49, active compounds read low 0.978 | S. cerevisiae deletion strains, locus YNL250W, strain rad50, active compounds read low 1.03 | S. cerevisiae deletion strains, locus YNL271C, strain bni1, active compounds read low 1 | S. cerevisiae deletion strains, locus YNL298W, strain CLA4, active compounds read low 1.01 | S. cerevisiae deletion strains, locus YNL307C, strain MCK1, active compounds read low 1.02 | S. cerevisiae deletion strains, locus YNL322C, strain KRE1 (second series), active compounds read low 1.01 | S. cerevisiae deletion strains, locus YNR049C, strain mso1, active compounds read low 0.983 | S. cerevisiae deletion strains, locus YNR052C, strain pop2, active compounds read low 1.01 | S. cerevisiae deletion strains, locus YOL012C, strain htz1 0.87 | S. cerevisiae deletion strains, locus YOL147C, strain pex11, active compounds read low 1.01 | S. cerevisiae deletion strains, locus YOR001W, strain rrp6, active compounds read low 0.995 | S. cerevisiae deletion strains, locus YOR061W, strain CKA2, active compounds read low 1.01 | S. cerevisiae deletion strains, locus YOR069W, strain VPS5, active compounds read low 1.01 | S. cerevisiae deletion strains, locus YOR070C, strain gyp1, active compounds read low 1.01 | S. cerevisiae deletion strains, locus YOR080W, strain dia2, active compounds read low 0.996 | S. cerevisiae deletion strains, locus YOR083W, strain WHI5, active compounds read low 0.986 | S. cerevisiae deletion strains, locus YOR106W, strain vam3, active compounds read low 1.01 | S. cerevisiae deletion strains, locus YOR136W, strain idh2, active compounds read low 1 | S. cerevisiae deletion strains, locus YOR144C, strain elg1, active compounds read low 1.01 | S. cerevisiae deletion strains, locus YOR184W, strain ser1, active compounds read low 1.01 | S. cerevisiae deletion strains, locus YOR231W, strain MKK1, active compounds read low 1.02 | S. cerevisiae deletion strains, locus YOR265W, strain rbl2, active compounds read low 1 | S. cerevisiae deletion strains, locus YOR270C, strain vph1, active compounds read low 0.936 | S. cerevisiae deletion strains, locus YOR290C, strain snf2, active compounds read low 1 | S. cerevisiae deletion strains, locus YOR316C, strain cot1, active compounds read low 1 | S. cerevisiae deletion strains, locus YPL051W, strain arl3, active compounds read low 1.02 | S. cerevisiae deletion strains, locus YPL078C, strain atp4, active compounds read low 0.993 | S. cerevisiae deletion strains, locus YPL106C, strain sse1, active compounds read low 1.02 | S. cerevisiae deletion strains, locus YPL240C, strain hsp82, active compounds read low 0.983 | S. cerevisiae deletion strains, locus YPL256C, strain CLN2, active compounds read low 1.06 | S. cerevisiae deletion strains, locus YPR119W, strain clb2, active compounds read low 1 | S. cerevisiae deletion strains, locus YPR141C, strain kar3, active compounds read low 0.996 | S. cerevisiae deletion strains, locus YPR163C, strain tif3, active compounds read low 1 | S. cerevisiae deletion strains, locus YPR167C, strain met16, active compounds read low 1.01 | S. cerevisiae deletion strains, strain wtn01, active compounds read low 1 | S. cerevisiae strains, strain wild type, active compounds read low 1.01
